Measurements taken from PubChem BioAssay (NCATS).
“And” between values parts separate entries of the source, which are not always exact repeats. Equal entries are not always repeated. Results filed as inconclusive are left out. Where a call stands in place of a potency, no number is given. The source made the active and inactive calls. Unless noted, calls come from the whole dose curve; as a rule, active = well fitted curve in the direction sought with a large enough effect; inconclusive = small, poorly fitted or top-dose-only effect, or another doubt; inactive = no such curve, though single readings can be large; an effect the other way counts as inactive or inconclusive.

Tests used:
[1] = Cell Viability - BJ (AID 421; calls by dose curve;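 note: potency is the fitted concentration of half-maximal effect; cells exposed to compound for 40 hours at 37 °C before readout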); settings: BJ fibroblast viability, qHTS
Method in brief: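 Quantitative HTS: ATP depletion in BJ cells after 40 hr compound exposure in complete culture medium, detected with CellTiter-Glo; AC50 from standard Hill fits.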

[2] = Cell Viability - MRC5 (AID 434; calls by dose curve;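 note: potency is the fitted concentration of half-maximal effect; cells exposed to compound for 40 hours at 37 °C; potency reflects cytotoxicity seen as loss of intracellular ATP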); settings: MRC5 lung fibroblast viability, qHTS
Method in brief: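 ATP luminescence read-out (CellTiter-Glo, 20 min RT) after 40 hr, 37 °C compound exposure of 1500 MRC5 cells/well. Data normalized to DMSO (basal) and 100 uM tamoxifen (100% inhibition); AC50 from standard Hill equation.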

[3] = target: Mitogen-activated protein kinase 10 (Mus musculus) (UniProt Q61831); assay: JNK3 AlphaScreen Assay (AID 530; active = well fitted curve in either direction with a large enough effect, not every such curve was filed as active;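 note: kinase came from lysate of stimulated human HepG2 cells; signal reports phosphorylation of biotinylated GST-cJun 1-79 at Ser73 with 10 µM ATP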); settings: JNK3 lysate, c-Jun phosphorylation; series mostly up to 57.1 µM
Method in brief: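 Activity was read by AlphaScreen after JNK3-containing HepG2 lysate (cytokine pre-activated) phosphorylated biotinylated GST-cJun with 10 uM ATP at room temperature. Phospho-Ser73 cJun antibody with Protein-A acceptor beads provided detection.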

[4] = Cell Viability - NIH 3T3 (AID 541); settings: NIH 3T3 cell viability, qHTS; activity change, negative = cytotoxicity: at 92.2 µM (top of the series);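 note: cells exposed to compound for 40 hours; nearly all actives have a fitted effect of over 25% in size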
Method in brief: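 Intracellular ATP (CellTiter-Glo luminescence, 20 min at room temperature) measured after 40 hr compound exposure at 37 °C of 1000 NIH 3T3 mouse fibroblasts/well in complete medium; AC50 derived by Hill-equation modelling of qHTS concentration-response curves.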

[5] = Cell Viability - Mesenchymal (AID 546); settings: mesenchymal cells viability, qHTS; activity change, negative = cytotoxicity: at 91.7 µM (top of the series);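 note: cells exposed to compound for 40 hours before reading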
Method in brief: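 Human renal mesenchymal cells (glomerulus-derived), 1000 cells/well, 5 hr 37 °C pre-incubation; compound 40 hr, 37 °C; CellTiter-Glo, 20 min RT; luminescence; AC50 via Hill equation.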

[6] = Cellular Toxicity (caspase-3) HepG2 (AID 654); settings: HepG2 caspase-3 activation, luminescence, 0% = DMSO only, 100% = tamoxifen; series mostly up to 92.2 µM;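 note: cells exposed to compound for 16 hours before reading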
Method in brief: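 Caspase 3/7 activation is measured as a luminescence increase (aminoluciferin substrate) after 16 h compound exposure of human hepatocarcinoma HepG2 cells. AC50 values are Hill fits, scaled between DMSO baseline and 100 uM tamoxifen stimulation.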

[7] = Cellular Toxicity (caspase-3) HUV-EC-C (AID 656); settings: HUV-EC-C cells, caspase-3 activation (apoptosis), vehicle = 0, 100 µM tamoxifen = 100%; series mostly up to 92.2 µM
Method in brief: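 Luminescent caspase-3/7 activation (aminoluciferin substrate cleavage) in HUV-EC-C cells after 16 hr compound exposure, 37°C. Signal normalized to DMSO basal and 100 uM tamoxifen as 100%; AC50 from concentration-response fitted with the Hill equation.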

[8] = Cellular Toxicity (caspase-3) MRC-5 (AID 659); settings: MRC-5 cells, luminescence, normalized: DMSO 0%, 10 µM staurosporine 100%; series mostly up to 91.7 µM
Method in brief: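 MRC-5 fibroblasts, 1500/well; 16 h cpd, 37 °C; Caspase-Glo 3/7, 1 h RT; lumi read. Norm: DMSO = 0%, 10 uM staurosporine = 100%. Hill-fit AC50 from qHTS conc-response.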

[9] = Cellular Toxicity (caspase-3) Mesangial (AID 660); settings: mesangial cells, normalized: DMSO 0%, 100 µM tamoxifen 100%; series mostly up to 91.7 µM;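 note: combined caspase 3 and 7 activity read by Caspase-Glo luminescence; cells exposed to compound for 16 h before the caspase read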
Method in brief: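 Caspase 3/7 activation measured by Caspase-Glo 3/7 luminescence (20 min, room temperature) following 16 h exposure of mesangial cells (1000/well); AC50 from Hill-equation fit, normalized to DMSO and 100 uM tamoxifen.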

[10] = Cellular Toxicity (caspase-3) Hek293 (AID 664); settings: HEK293 caspase-3 activation, DMSO = 0%, 100 µM tamoxifen = 100%; series mostly up to 92.2 µM;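 note: cells exposed to compound for 16 h at 37 °C before readout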
Method in brief: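 Concentration-response qHTS: caspase 3/7 activation measured by luminescent aminoluciferin substrate cleavage after 16 h compound exposure of Hek 293 cells. AC50 from Hill equation, with DMSO as basal and 100 uM tamoxifen as 100%.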

[11] = Cellular Toxicity (caspase-3) Renal Proximal Tubule (AID 667); settings: renal proximal tubule cells, primary cells freshly taken from rat, solvent-only wells 0%, staurosporine 100%; series mostly up to 91.7 µM;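 note: cells exposed to compound for 16 hours at 37 °C before detection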
Method in brief: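 Luminescent caspase 3/7 signal from peptide-aminoluciferin cleavage measures apoptosis in freshly isolated rat kidney proximal tubule cells after 16 h compound exposure. Concentration-response data are normalized to DMSO and 10 uM staurosporine, and AC50 values come from Hill equation fits.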

[12] = MultiTox-Fluor Cytotoxicity Assay - LYMP1-003 - Live Cells (AID 962); settings: LYMP1-003 lymphoblastoid cells, MultiTox-Fluor live-cell protease fluorescence; series mostly up to 92.2 µM;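 note: cells exposed to compound for 16 hours at 37 °C; cytotoxic hits lower the live-cell protease signal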
Method in brief: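 Live-cell protease activity (GF-AFC substrate, 405/510 nm, 60 min at room temperature) after 16 h, 37 C compound exposure of human lymphoblastoid LYMP1-003 cells; concentration-response fitted to the Hill equation for AC50.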

[13] = Cell Viability - LYMP1-003 - Assay at 40 hr (AID 964); settings: LYMP1-003 lymphoblastoid viability; series mostly up to 92.2 µM; note: nearly all actives have a fitted effect of over 60% in size
Method in brief: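 Viability is taken as cellular ATP, read by CellTiter-Glo luminescence after 40 h of compound exposure at 37 C. Cells: human lymphoblastoid line LYMP1-003 at 2500/well; AC50 values derived by Hill-equation fitting of concentration-response data.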

[14] = Cell Viability - LYMP2-011 (AID 969); settings: LYMP2-011 lymphoblastoid cells viability; series mostly up to 92.2 µM; note: nearly all actives have a fitted effect of over 60% in size
Method in brief: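 Cytotoxicity qHTS with ATP content as read-out: lymphoblastoid cells (2500/well) exposed to compound for 24 h at 37 C, then luciferase luminescence measured. Concentration-response data fitted with the standard Hill equation to give AC50.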

[15] = Cell Viability - LYMP2-013 (AID 970); settings: LYMP2-013 lymphoblastoid cells viability; series mostly up to 92.2 µM; note: nearly all actives have a fitted effect of over 55% in size
Method in brief: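 qHTS cytotoxicity: ATP-dependent luminescence (CellTiter-Glo, 30 min room temperature) read after 24 h compound exposure at 37 C of 2500 LYMP2-013 lymphoblastoid cells per well. Concentration-response fitted with Hill equation to give AC50.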

[16] = Cell Viability - LYMP2-017 (AID 972); settings: LYMP2-017 lymphoblastoid cell viability; series mostly up to 92.2 µM; note: nearly all actives have a fitted effect of over 55% in size
Method in brief: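 CellTiter-Glo luminescence (cellular ATP, 30 min RT) measured cytotoxicity after 24 hr compound treatment at 37 C. Cells were a human lymphoblastoid line, LYMP2-017, plated at 2500/well and incubated 5 hr first; concentration-response fitted with Hill equation for AC50.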

[17] = Cell Viability - LYMP2-007 (AID 979); settings: LYMP2-007 lymphoblastoid cell viability; series mostly up to 92.2 µM;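 note: cells exposed to compound for 24 h before reading; nearly all actives have a fitted effect of over 60% in size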
Method in brief: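 AC50 values come from Hill-equation fits of luminescent intracellular ATP (CellTiter-Glo, 30 min, room temperature) following 24 h compound exposure at 37 C. Cells: LYMP2-007 lymphoblastoid line, 2500 per well, in complete culture medium.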

[18] = qHTS Assay for Identification of Small Molecule Inducers of Hypoxia Response (AID 2120; active = well fitted curve in the direction sought with a large enough effect in the signal ratio, with a control signal flat, not every such curve was filed as active; the % refers to the signal ratio); settings: hypoxia response reporter cells, beta-lactamase ratio readout; series mostly up to 104 µM
Method in brief: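 Reporter induction read as the CCF4 blue/green (460nm/530nm) emission ratio after 2.5 h dye loading at room temperature. ME-180 HRE-beta-lactamase cells received titrated compounds for 17 h at 37 degrees Celsius; AC50 values derived.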

[19] = qHTS assay for small molecule antagonists of retinoid X receptor alpha signaling (AID 588546); settings: HEK293T RXRa-UAS-bla, beta-lactamase ratio, antagonist mode; measured here: W530 green channel, cytotoxicity proxy;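 note: cells stimulated with 9-cis-retinoic acid as agonist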
Method in brief: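 Beta-lactamase reporter inhibition, read as CCF4 fluorescence ratio (ex 405, em 460/530 nm) after 2 h at RT. HEK293T UAS-bla cells, 2500/well, were stimulated with 9-cis-RA at 500 or 100 nM final alongside test compound for 18 h at 37 C.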

[20] = target: Peroxisome proliferator-activated receptor alpha (Homo sapiens) (UniProt Q07869); assay: qHTS assay for small molecule agonists of the peroxisome proliferator-activated receptor alpha (PPARalpha) signaling pathway (AID 651778); settings: PathHunter PPARalpha complementation, chemiluminescence, 6 h; max response: stronger effect = higher value
Peroxisome proliferator-activated receptor alpha (Homo sapiens), sequence (Q07869 whole entry, looked up, the tested form may be a part): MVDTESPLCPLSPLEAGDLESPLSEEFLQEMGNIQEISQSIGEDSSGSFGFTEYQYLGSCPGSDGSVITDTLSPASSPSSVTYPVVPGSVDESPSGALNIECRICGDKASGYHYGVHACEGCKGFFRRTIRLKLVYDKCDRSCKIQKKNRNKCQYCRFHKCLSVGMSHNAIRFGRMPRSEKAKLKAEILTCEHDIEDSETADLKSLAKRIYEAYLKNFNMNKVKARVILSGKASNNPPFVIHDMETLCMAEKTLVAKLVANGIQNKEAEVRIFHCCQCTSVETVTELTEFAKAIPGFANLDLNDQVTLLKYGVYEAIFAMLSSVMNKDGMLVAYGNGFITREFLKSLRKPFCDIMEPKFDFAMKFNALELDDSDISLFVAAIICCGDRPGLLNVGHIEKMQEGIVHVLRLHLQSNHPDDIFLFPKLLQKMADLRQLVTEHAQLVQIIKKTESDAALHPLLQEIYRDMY
Method in brief: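 Enzyme-fragment complementation assay in which ligand-bound PPARalpha translocates and forms an active enzyme that generates chemiluminescence. Cells were plated overnight, exposed to compound for 6 hr at 37 C, and then given detection reagent for 60 min at room temperature.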

SMILES	Potency [1]	Potency [2]	Potency [3]	Potency [4]	activity change, negative = cytotoxicity [5]	outcome [6]	outcome [7]	outcome [8]	outcome [9]	outcome [10]	outcome [11]	Potency [12]	Potency [13]	Potency [14]	Potency [15]	Potency [16]	Potency [17]	outcome [18]	max response [19]	max response [20]
O=C(O)c1ccccc1C(c1ccc(O)cc1)c1ccc(O)cc1	> 92 µM (inactive)	> 92 µM (inactive)	inactive	inactive	8.62% (inactive)	inactive	inactive	inactive	inactive	inactive	inactive	inactive	inactive	inactive	inactive	inactive	inactive	inactive	-15.7% and -6.86%	0.608% (inactive) and -3.85% (inactive)
c1ccc2scnc2c1	> 92 µM (inactive)	> 92 µM (inactive)	inactive	inactive	-5.46% (inactive)	inactive	inactive	inactive	inactive	inactive	inactive	inactive	inactive	inactive	inactive	inactive	inactive	inactive	-9.8%	-3.74% (inactive)
O[C@@H]([C@H](O)[C@@H](O)CBr)[C@@H](O)CBr	> 92 µM (inactive)	> 92 µM (inactive)	inactive	inactive	7.81% (inactive)	inactive	inactive	inactive	inactive	inactive	inactive	inactive	inactive	inactive	inactive	inactive	inactive	inactive	-10.6%	-0.722% (inactive)
Cc1ccc(N)c([N+](=O)[O-])c1	> 92 µM (inactive)	> 92 µM (inactive)	inactive	inactive	5.43% (inactive)	inactive	inactive	inactive	inactive	inactive	inactive	inactive	inactive	inactive	inactive	inactive	inactive	inactive	-10.8% and -10%	-6.83% (inactive) and -1.01% (inactive)
COc1ccc2nc(N)sc2c1	> 92 µM (inactive)	> 92 µM (inactive)	inactive	inactive	-1.25% (inactive)	inactive	inactive	inactive	inactive	inactive	inactive	inactive	inactive	inactive	inactive	inactive	inactive	inactive	-1.24% and 0.0893%	-0.146% (inactive) and -0.816% (inactive)
